Experimental data as given in PubChem BioAssay (NCI).
Compounds without any hit were thinned out: in the full panel of roughly 79,000, 15% have a hit. A number with no mark means an inactive call. Activity calls are given as the source filed them. Cut-off read from the data, not from the text of the source: active = growth inhibition above about 70%; inactive = the rest.

How the values were obtained:
[1] = NCI Yeast Anticancer Drug Screen. Data for the rad50 strain (AID 155);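 note: 0% = growth of vehicle-only cultures of the same strain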; conditions: S. cerevisiae rad50 strain growth inhibition, stronger effect = higher value
Method in brief: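 DNA repair mutant yeast, compound exposure, growth read-out; inhibition is taken relative to vehicle.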

[2] = NCI Yeast Anticancer Drug Screen. Data for the mec2-1 strain (AID 157); conditions: S. cerevisiae mec2-1 strain, stronger effect = higher value
Method in brief: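 Mutant yeast (mec2-1) grown with compound; growth inhibition relative to vehicle control reported.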

[3] = NCI Yeast Anticancer Drug Screen. Data for the sgs1 mgt1 strain (AID 161);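 note: 0% = growth of cultures given vehicle only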; conditions: S. cerevisiae sgs1 mgt1 strain, stronger effect = higher value
Method in brief: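 This yeast growth screen uses a strain with defined DNA-repair lesions; compound-treated growth is compared with vehicle-treated growth.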

[4] = NCI Yeast Anticancer Drug Screen. Data for the cln2 rad14 strain (AID 165);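 note: 0% = growth equal to vehicle treated cultures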; conditions: S. cerevisiae cln2 rad14 strain, stronger effect = higher value
Method in brief: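 Readout is yeast growth inhibition versus vehicle-treated controls, using a strain with cln2 and rad14 alterations exposed to compound.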

[5] = NCI Yeast Anticancer Drug Screen. Data for the bub3 strain (AID 167); conditions: S. cerevisiae bub3 mutant strain, stronger effect = higher value
Method in brief: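 In this screen, a yeast mutant lacking normal mitotic checkpoint function is challenged with compound. Relative growth versus vehicle gives the inhibition value.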

[6] = NCI Yeast Anticancer Drug Screen. Data for the mlh1 rad18 strain (AID 175); conditions: S. cerevisiae mlh1 rad18 strain growth inhibition, stronger effect = higher value
Method in brief: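 Genetically defined yeast (DNA repair-deficient) exposed to compounds; growth inhibition determined relative to vehicle.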

[7] = at 5.0 µM (retest, dose inferred, filed as 0.5)
[8] = at 50.0 µM (retest, dose inferred, filed as 5.0)

SMILES | growth inhibition [1, 7] | growth inhibition [1, 8] | growth inhibition ([1]; at 50.0 µM) | growth inhibition [2, 7] | growth inhibition [2, 8] | growth inhibition ([2]; at 50.0 µM) | growth inhibition [3, 7] | growth inhibition [3, 8] | growth inhibition ([3]; at 50.0 µM) | growth inhibition [4, 7] | growth inhibition [4, 8] | growth inhibition ([4]; at 50.0 µM) | growth inhibition [5, 7] | growth inhibition [5, 8] | growth inhibition ([5]; at 50.0 µM) | growth inhibition [6, 7] | growth inhibition [6, 8] | growth inhibition ([6]; at 50.0 µM)
CCCCCCCCCCOC(=O)c1ccccn1 | -6% | 93% (active) | 34.1% | -3% | 94% (active) | 42.7% | -3% | 60% | 37.5% | -3% | 75% (active) | 17.2% | 0% | 80% (active) | 43.2% | -2% | 83% (active) | 62.5%
N#CC(NNC(=O)c1ccccc1O)c1c(O)ccc2ccccc12 (configuration not stated) | -4% | 59% | 74.3% (active) | 22% | 51% | 38.9% | -5% | 50% | 61.9% | 16% | 62% | 41.4% | 17% | 79% (active) | 56.1% | 4% | 82% (active) | 51.5%
COc1cc(/C=C2\Sc3scc(-c4cccc([N+](=O)[O-])c4)[n+]3C2=O)cc(OC)c1OC | 1% | 94% (active) | 99% (active) | -1% | 82% (active) | 99% (active) | 13% | 40% | 86.2% (active) | -26% | 91% (active) | 98.4% (active) | -10% | 95% (active) | 99.1% (active) | 5% | 73% (active) | 99% (active)
O=[N+]([O-])c1cccc(F)c1O | 5% | 87% (active) | 52.5% | 6% | 79% (active) | 33.1% | 6% | 78% (active) | 42.5% | 6% | 65% | 0.25% | 0% | 73% (active) | 11.3% | 0% | 89% (active) | 78.3% (active)
Cc1ccc2[nH]c3c(c2c1)[n+]([O-])c1ccccc1[n+]3[O-] | 5% | 16% | -17.4% | 3% | -4% | 35.5% | -8% | -13% | 5.8% | -4% | -7% | -22.5% | -8% | -6% | 37.3% | -6% | 7% | -0.5%
C1CCC2[N-]CC3CCCCC3[N-]CC3CCCCC3[N-]CC3CCCCC3[N-]CC2C1.[Cl][Fe]([Cl])([Cl])[Cl].[Fe+6] (configuration not stated) | 41% | 97% (active) | 96.3% (active) | 10% | 98% (active) | 98.5% (active) | 25% | 98% (active) | 98.5% (active) | 0% | 96% (active) | 96.8% (active) | -3% | 97% (active) | 97.5% (active) | 26% | 98% (active) | 97.7% (active)
O=C(/C=C(\OB(F)F)c1ccccc1)c1ccccc1 | -2% | -4% | 100% (active) | -18% | -19% | 98.9% (active) | -4% | 2% | 97.4% (active) | -8% | 4% | 98.4% (active) | 2% | -1% | 98.2% (active) | 1% | -13% | 97.9% (active)
ClC(Cl)(Cl)C1=CC2c3ccccc3C1c1ccccc12 | -14% | 91% (active) | 89.7% (active) | 0% | 91% (active) | 21.6% | -7% | 91% (active) | 87.8% (active) | -3% | 90% (active) | 22.8% | -9% | 92% (active) | 28.7% | -6% | 92% (active) | 89.5% (active)
CC(C)/C=C1\CCOC1=O | 0% | 9% | 36.3% | -3% | 1% | 14.8% | 1% | 5% | 39.8% | 5% | 3% | 44.5% | -3% | 4% | -0.55% | 0% | 6% | 21.7%
Cc1ccc(C2C(O)=C(c3ccccc3)Sc3ccc(C)cc32)cc1 (configuration not stated) | 12% | 33% | 35.6% | -5% | 77% (active) | 2.45% | 5% | 74% (active) | 77% (active) | -5% | 51% | 23.2% | -4% | 39% | 13.4% | -8% | 81% (active) | 31.4%
Cc1cc(Nc2ccc(O)c(CN3CCN(Cc4cc(Nc5cc(C)nc(N)n5)ccc4O)CC3)c2)nc(N)n1 | 8% | 95% (active) | 97.5% (active) | 6% | 96% (active) | 96.9% (active) | 5% | 96% (active) | 97.5% (active) | 12% | 94% (active) | 89.7% (active) | 9% | 95% (active) | 95.4% (active) | 7% | 97% (active) | 97.5% (active)
C=C1CC[C@@H]2C(C)(C)C(O)CCC2(C)C1COc1ccc2ccc(=O)oc2c1 (some centres not stated) | -10% | 94% (active) | 85.5% (active) | -4% | 97% (active) | 89.3% (active) | -1% | 92% (active) | 86.7% (active) | -5% | 94% (active) | 85.8% (active) | -40% | 94% (active) | 86.5% (active) | -38% | 93% (active) | 82.8% (active)
ONC(=Nc1ccccc1)c1ccccc1 | -137% | 73% (active) | 95.4% (active) | -42% | 47% | 98.3% (active) | -55% | 78% (active) | 96.3% (active) | -58% | 86% (active) | 96.6% (active) | -66% | 35% | 95.2% (active) | -120% | 75% (active) | 97.9% (active)
O=[N+]([O-])c1ccc(NS(=O)(=O)c2ccc(Cl)c(Cl)c2Cl)c([N+](=O)[O-])c1 | 22% | 18% | 78.2% (active) | 24% | 21% | 42.1% | 31% | 38% | 81% (active) | 16% | 25% | 45.1% | 11% | 10% | 7.15% | 22% | 20% | 75.2% (active)
O=C(CN1CCCCC1)c1ccc(/C=C/c2ccc(Cl)cc2)cc1 | 7% | 98% (active) | 98.6% (active) | 4% | 99% (active) | 98.4% (active) | 12% | 98% (active) | 97.1% (active) | -20% | 75% (active) | 97.5% (active) | -13% | 99% (active) | 96.8% (active) | 21% | 99% (active) | 98.1% (active)
Cc1cc(-c2ccc(O)c(C)c2)ccc1O | 13% | 94% (active) | 83% (active) | -15% | 74% (active) | 57.4% | 0% | 78% (active) | 74.6% (active) | 5% | 60% | 51.8% | 23% | 98% (active) | 72.5% (active) | 8% | 91% (active) | 71.5% (active)
COc1ccccc1NC(=O)C1=CNC(C)=C(C(=O)Nc2ccccc2OC)C1/C=C/c1ccccc1 (configuration not stated) | 1% | 18% | 43.5% | -4% | 1% | -0.75% | 1% | 17% | -1.95% | -1% | -8% | -6.3% | -2% | -8% | -1.9% | -1% | 7% | 15.3%
O=C(O)/C=C/c1ccc2c(c1)CCCC2 | 0% | 83% (active) | 90.1% (active) | -8% | 66% | 73% (active) | 3% | 79% (active) | 73.5% (active) | -28% | 70% (active) | 85.3% (active) | -11% | 70% (active) | 64% | -19% | 87% (active) | 62.9%
CC1C[N+](C)(C)C(C)C(=O)C1(c1ccccc1)c1ccccc1 (configuration not stated) | -9% | 2% | 6.6% | -2% | 2% | 10.9% | -23% | 3% | -10.3% | -1% | -2% | -13.4% | -4% | -2% | 28.2% | -6% | -4% | 19.1%
